# Assay outcomes deposited in PubChem by several laboratories.
# Only some compounds are listed: those with a hit (about 4.5% of all), similar ones and a draw of the others.
# PrP 5UTR inh: inhibition of PrP 5' UTR reporter expression; inhibition, % (test concentration not listed); AID 488862, 2010; cell-based PrP 5' UTR mRNA reporter, plate reader; 340,000 compounds, 0.35% hits; in the data active = inhibition above about 52%; also: 0 = median of the neutral control wells
# GDH-TPI counter-1: GDH-TPI coupling enzyme inhibitors, primary screen, artefact control for M. tuberculosis FBA inhibitor project, biochemical, absorbance, full deck | GDH-TPI coupled enzyme counterscreen, NADH absorbance | inhibition, % at 4.8 µM | 360,000 compounds, 1.2% hits | AID 588335, 2011; in the data active = inhibition above about 30%;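 also: 0% = DMSO wells and 100% = wells lacking the enzyme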
# FBA Mtb inh: Mtb FBA enzyme inhibitors, primary screen, biochemical, fluorescence, strain H37Rv; Fructose-bisphosphate aldolase (Mycobacterium tuberculosis (strain ATCC 25618 / H37Rv)), …; purified M. tuberculosis FBA, fluorescence read-out; inhibition, % at 1 µM; 360,000 compounds, 2.3% hits; AID 588726, 2011;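 also: 0% = vehicle and 100% = reference inhibitor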
# Target sequence (P9WQA3 whole entry, looked up): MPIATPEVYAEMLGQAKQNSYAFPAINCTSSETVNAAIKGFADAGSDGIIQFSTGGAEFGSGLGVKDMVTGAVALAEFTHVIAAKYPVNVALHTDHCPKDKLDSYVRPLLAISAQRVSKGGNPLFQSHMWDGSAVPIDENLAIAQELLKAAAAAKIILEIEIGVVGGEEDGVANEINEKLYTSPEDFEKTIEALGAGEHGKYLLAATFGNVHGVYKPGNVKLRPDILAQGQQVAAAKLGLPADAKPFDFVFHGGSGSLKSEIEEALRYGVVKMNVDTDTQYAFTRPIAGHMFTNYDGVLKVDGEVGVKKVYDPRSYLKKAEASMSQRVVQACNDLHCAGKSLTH
# PfHsp40 yeast: rescue of yeast from PfHsp40 toxicity, primary screen, S. cerevisiae, ATP luminescence. S. cerevisiae expressing PfHsp40, growth rescue. growth rescue, % at 12.5 µM. 340,000 compounds, 0.68% hits. AID 504582, 2011; in the data active = growth rescue above about 28%, passing the limit was not always enough;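 also: yeast W303a lacking pdr1 and pdr3 grown in galactose medium; growth measured after three days at 30 °C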
# BJeLR viability: MLPCN primary cell-based screen for lethality selective to Ras in HRASV12 cells. inhibition, % (test concentration not listed). 300,000 compounds, 0.17% hits. BJeLR (HRASV12) viability, CellTiter-Glo ATP luminescence, 48 h; in the data active = inhibition above about 50%
# PrPC surface inh: inhibitors of human cell surface prion protein PrPC, primary screen, cell-based, TR-FRET | Major prion protein (Homo sapiens), P04156 | TR-FRET read-out | inhibition, % at 13.8 µM | 370,000 compounds, 0.43% hits | AID 720596, 2013; in the data active = inhibition above about 24%; also: 0% = median of the test wells and 100% = reference compound wells
# Mtb FBA inh conf: M. tuberculosis aldolase blockers, biochemical, fluorescence, strain H37Rv, confirmation; purified M. tuberculosis FBA, fluorescence read-out; inhibition, % at 1 µM; shares compounds with FBA Mtb inh; 5,600 compounds, 78% hits;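 also: 0% = vehicle wells and 100% = reference inhibitor wells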
# GDH-TPI counter-2: GDH-TPI coupling enzyme inhibitors, artefact control for M. tuberculosis FBA inhibitor project, biochemical, fluorescence, high throughput | shares compounds with FBA Mtb inh | GDH-TPI coupled enzyme counterscreen | inhibition, % at 1 µM | 5,600 compounds, 81% hits | AID 652141, 2013; in the data active = inhibition above about 10%
# An asterisk follows results filed as active; ? = inconclusive; nt = no result given; + = active, no number. Rule as the data show it, unless noted: active = inhibition above about 27%; inactive = the rest.
SMILES,PrP 5UTR inh,GDH-TPI counter-1,FBA Mtb inh,PfHsp40 yeast,BJeLR viability,PrPC surface inh,Mtb FBA inh conf,GDH-TPI counter-2
Cc1ccc(-n2c(SCC(=O)Nc3cccc4ccccc34)nnc2-c2cnccn2)cc1,nt,nt,nt,nt,nt,-5,nt,nt
O=C(O)C1c2ccccc2C(=O)N(Cc2ccc(F)cc2)C1c1ccncc1 (stereo not given),nt,2,1,nt,-2,4,nt,nt
O=C(CSCC(=O)Nc1cccc2ccccc12)Nc1cccc2ccccc12,-18,-8,6,0,0,2,nt,nt
CCN(CC)CCNC(=O)c1ccccc1N,-2,-4,60*,0,0,-8,140*,121*
COc1ccc(CCn2c(=N)c(S(=O)(=O)c3ccccc3)cc3c(=O)n4ccccc4nc32)cc1,5,-4,3,0,2,-9,nt,nt
C=CCN1[C@H](CO)[C@H](c2ccccc2)[C@@H]1C#N,nt,nt,nt,nt,nt,-7,nt,nt
Cc1noc2ncnc(SCc3ccc(C(F)(F)F)cc3)c12,-27,2,-1,?,-1,8,nt,nt
CCCC1CCC2(CC1)CCC2OC(=S)Nc1ccccc1Br (stereo not given),nt,nt,nt,nt,nt,-2,nt,nt
COc1ccc2c(c1)C1OCCC1C(c1ccco1)N2 (stereo not given),-17,44*,93*,0,9,nt,96*,67*
CCOC(=O)C1=C(COC(=O)C(CC)Oc2ccccc2)NC(=O)NC1C (stereo not given),-2,3,-2,2,-6,4,nt,nt
COCCCNC(=O)CN1C(=O)C2CCCCN2C(=O)c2ccccc21 (stereo not given),nt,nt,nt,nt,nt,-9,nt,nt
O=c1[nH]c(N/N=C/c2ccccc2)nc2ccccc12,-120,15,56*,-1,1,3,-5,-5
COc1ccc2c(c1OC)OCC2C (stereo not given),6,5,-1,0,nt,5,nt,nt
Cc1nc(CS(=O)(=O)c2ccc(Cl)cc2)cc(Sc2ccccc2Cl)n1,-13,3,31*,1,3,-2,110*,98*
CN(C)CCCNC(=O)C[C@H]1C[C@H](C(=O)N2CCCCC2)[C@@]2(C)c3[nH]c4cc(-c5ccco5)ccc4c3CCN2C1=O,2,19,34*,0,nt,-6,41*,34*
Cc1ccccc1S(=O)(=O)N1CCCc2nc(-c3ccc(Br)cc3)ccc21,nt,nt,nt,nt,nt,1,nt,nt
CCN(CC)c1ccc2c(C)c(-c3ccc(N)cc3)c(=O)oc2c1,-20,21,23,0,-5,4,nt,nt
Nc1c(C(=O)NCCc2ccccc2)c2nc3ccccc3nc2n1CCN1CCOCC1,-17,5,27*,1,0,-2,73*,53*
c1ccc2c(c1)OCCc1c-2[nH]c2ccccc12,-13,-4,47*,0,10,2,75*,55*
Cc1ccc2nc(-c3sc4nc(C)cc(C)c4c3N)[nH]c2c1,-67,9,30*,0,-5,-2,112*,82*
O=C1c2ccccc2NC(c2ccccc2)N1c1ccc(O)cc1 (stereo not given),-11,1,4,0,4,2,nt,nt
O=C(CCCN1C(=O)c2ccccc2C1=O)NC1CCCCCC1,-1,3,0,2,1,0,nt,nt
NNC(=O)c1sc(-c2ccccc2)cc1N,-16,10,41*,-2,9,-8,-1,-3
